Laboratory results taken from PubChem BioAssay.
Activity calls are given as the source filed them. Unless noted, how the calls were made is not given here.

How the values were obtained:
[1] = test system: Wnt5a (protein binding on small-molecule microarray); assay: Wnt5a binders on small-molecule microarray, primary screen, biophysical, 635/667 nm fluorescence (AID 1142); conditions: 635 nm fluorescence, higher = more signal;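 further: fluorescence read at 667 nm with signal to noise per printed feature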
[2] = cell viability in Huh7 cells, primary screen, cytotoxicity control for HCV replication inhibitor project, CellTiter-Glo luminescence, basal, 48 h (AID 1143); conditions: Huh7 HCV replicon, higher = more signal, called active from +8 up or from −8 down;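 further: Huh7 hepatoma cells carrying a hepatitis C replication reporter with no stimulus; test concentration not given here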
[3] = P. aeruginosa biofilm formation inhibitors, primary screen, PAO1 strain, BacTiter-Glo luminescence, LB-PBS (AID 1144); conditions: 12 h, higher = more signal
[4] = CREB reporter modulators without forskolin, primary screen, cell-based, PC12, CRE-LacZ reporter, unstimulated (AID 1145); conditions: no forskolin, luminescence, 4.5 h, higher = more signal, called active from +8 up or from −8 down
[5] = CREB reporter modulators under forskolin, primary screen, cell-based, PC12, CRE-LacZ reporter, forskolin-stimulated (AID 1146); conditions: luminescence, 4.5 h, higher = more signal, called active from +8 up or from −8 down;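 further: PC12 cells with 6xCRE LacZ reporter stimulated by forskolin 10 µM; beta-galactosidase reporter signal reflecting CREB driven transcription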
[6] = target: Streptavidin (Streptomyces avidinii) (UniProt P22629); assay: streptavidin binders on small-molecule microarray, primary screen, artefact control for SMM compound annotation, biophysical, 635/667 nm fluorescence (AID 1147); conditions: streptavidin binding, higher = more signal;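 further: signal reflects streptavidin binding to arrayed compounds as a control protein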
Chain of Streptavidin (Streptomyces avidinii) (P22629 whole entry, looked up): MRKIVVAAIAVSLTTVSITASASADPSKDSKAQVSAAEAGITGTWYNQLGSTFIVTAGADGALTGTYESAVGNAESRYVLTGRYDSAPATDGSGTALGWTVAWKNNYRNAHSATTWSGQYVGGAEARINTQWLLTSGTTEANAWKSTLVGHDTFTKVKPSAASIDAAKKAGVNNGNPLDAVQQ

[7] = small-molecule binders of probe aInhba, primary screen, biochemical, small-molecule microarray, 635/667 nm fluorescence (AID 1148); conditions: higher = more signal;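 further: score merges 667nm spot fluorescence with signal-to-noise for antibody binding to printed compounds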
Torsin-1A (Homo sapiens) [8] = target: Torsin-1A (Homo sapiens) (UniProt O14656); assay: torsin A binders from cell lysate, primary screen, small-molecule microarray, wild-type, 635/667 nm (AID 1149); conditions: COS7 hTOR1A-WT lysate, 635 nm fluorescence, higher = more signal
Chain of Torsin-1A (Homo sapiens) (O14656 whole entry, looked up): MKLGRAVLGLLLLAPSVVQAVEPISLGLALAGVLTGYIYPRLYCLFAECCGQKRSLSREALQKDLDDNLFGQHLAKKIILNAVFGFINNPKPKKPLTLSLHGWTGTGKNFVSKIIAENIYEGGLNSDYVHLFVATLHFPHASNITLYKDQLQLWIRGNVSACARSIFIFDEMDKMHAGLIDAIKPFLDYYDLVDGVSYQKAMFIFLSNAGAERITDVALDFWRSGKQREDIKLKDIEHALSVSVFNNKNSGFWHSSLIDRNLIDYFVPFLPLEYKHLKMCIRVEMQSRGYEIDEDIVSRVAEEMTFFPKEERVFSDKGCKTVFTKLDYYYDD

Torsin-1A (Homo sapiens) [9] = target: Torsin-1A (Homo sapiens) (UniProt O14656); assay: small-molecule binders of mutant TOR1A in lysate, primary screen, cell lysate, small-molecule microarray, COS7 lysate, 635/667 nm fluorescence (AID 1150); conditions: COS7 hTOR1A mutant lysate, 635 nm fluorescence, higher = more signal;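 further: score pools 667 nm emission and signal to noise measuring lysate protein binding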
[10] = test system: Sonic hedgehog protein (Shh); assay: small-molecule binders of Shh protein, primary screen, biochemical, small-molecule microarray, 635/667 nm fluorescence (AID 1151); conditions: small-molecule microarray binding, 635 nm fluorescence; higher = more signal;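 further: Shh protein binding to compounds spotted on small-molecule microarray slides; score combines spot fluorescence intensity with signal-to-noise across triplicate slides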
[11] = E. coli DRC41 culture turbidity changes, primary screen, E. coli filamentation inducer project, strain DRC41, OD650, 48 h (AID 1152);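 further: E. coli MC1000 strain DRC41 lacking acrAB efflux pump and sulA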; conditions: E. coli DRC41 (acrAB sulA), higher = more signal, called active from +8 up or from −8 down
[12] = small-molecule binders of probe aLefty1, primary screen, biochemical, small-molecule microarray, 635/667 nm fluorescence (AID 1153); conditions: higher = more signal;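 further: score merges spot fluorescence with signal-to-noise ratio from the scanned slide images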
[13] = PSAC antagonists in infected red cells, primary screen, cell-based, P. falciparum Indochina, OD700, 1 h (AID 1154); conditions: P. falciparum Indochina infected RBC osmotic lysis, higher = more signal, called active from +8 up or from −8 down
[14] = PSAC antagonists in infected red cells, primary screen, cell-based, P. falciparum Indochina, OD700, 2 h (AID 1155);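 further: lysis reports solute entry through the parasite surface anion channel PSAC; channel blockers reduce lysis of infected cells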; conditions: P. falciparum Indochina infected erythrocytes, osmotic lysis OD700; higher = more signal, called active from +8 up or from −8 down
[15] = osmotic lysis modulators in infected erythrocytes, primary screen, PSAC antagonist project, cell-based, P. falciparum Indochina, OD700, 3 h (AID 1156); conditions: higher = more signal, called active from +8 up or from −8 down
[16] = PSAC antagonists in infected red cells, primary screen, cell-based, P. falciparum Indochina, OD700, 18 h (AID 1157); conditions: P. falciparum Indochina infected erythrocytes, osmotic lysis OD700, 18 h; higher = more signal, called active from +8 up or from −8 down
[17] = modulators of S6 phosphorylation in cells, primary screen, cell-based, A549, cytoblot, luminescence, serum-stimulated (AID 1158); conditions: A549 phospho-S6 cytoblot, 5 h, higher = more signal;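 further: serum-stimulated A549 lung adenocarcinoma cells; signal is phosphorylated S6 detected by cytoblot immunostaining with HRP secondary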
[18] = target: NADPH oxidase 2 (Homo sapiens) (UniProt P04839); assay: NOX2-dependent H2O2 signal modulators, primary screen, NOX inhibitor project, cell-based, HEK293-NOX2, PMA-stimulated, Amplex Red fluorescence (AID 1159); conditions: 45 min, higher = more signal, called active from +8 up or from −8 down; further: test concentration not given here
Chain of NADPH oxidase 2 (Homo sapiens) (P04839 whole entry, looked up): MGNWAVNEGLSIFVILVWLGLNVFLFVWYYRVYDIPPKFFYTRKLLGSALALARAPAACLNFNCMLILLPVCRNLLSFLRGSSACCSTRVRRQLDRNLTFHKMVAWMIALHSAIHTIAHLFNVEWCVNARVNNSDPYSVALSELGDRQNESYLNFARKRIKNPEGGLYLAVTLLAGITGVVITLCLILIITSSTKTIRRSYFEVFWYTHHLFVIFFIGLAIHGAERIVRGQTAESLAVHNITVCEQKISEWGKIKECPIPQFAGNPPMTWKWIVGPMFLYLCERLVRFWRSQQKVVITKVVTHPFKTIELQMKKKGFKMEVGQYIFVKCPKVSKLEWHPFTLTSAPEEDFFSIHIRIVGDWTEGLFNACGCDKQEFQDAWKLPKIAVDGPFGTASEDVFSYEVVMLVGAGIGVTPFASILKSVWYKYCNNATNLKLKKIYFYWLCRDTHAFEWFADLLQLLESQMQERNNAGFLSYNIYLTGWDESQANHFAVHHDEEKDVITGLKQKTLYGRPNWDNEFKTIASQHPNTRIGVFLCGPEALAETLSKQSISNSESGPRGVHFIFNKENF

[19] = target: NADPH oxidase 4 (Homo sapiens) (UniProt Q9NPH5); assay: NOX4-dependent H2O2 signal modulators, primary screen, NOX inhibitor project, cell-based, HEK293-NOX4, tetracycline-induced, Amplex Red fluorescence (AID 1160); conditions: 45 min, higher = more signal, called active from +8 up or from −8 down
Chain of NADPH oxidase 4 (Homo sapiens) (Q9NPH5 whole entry, looked up): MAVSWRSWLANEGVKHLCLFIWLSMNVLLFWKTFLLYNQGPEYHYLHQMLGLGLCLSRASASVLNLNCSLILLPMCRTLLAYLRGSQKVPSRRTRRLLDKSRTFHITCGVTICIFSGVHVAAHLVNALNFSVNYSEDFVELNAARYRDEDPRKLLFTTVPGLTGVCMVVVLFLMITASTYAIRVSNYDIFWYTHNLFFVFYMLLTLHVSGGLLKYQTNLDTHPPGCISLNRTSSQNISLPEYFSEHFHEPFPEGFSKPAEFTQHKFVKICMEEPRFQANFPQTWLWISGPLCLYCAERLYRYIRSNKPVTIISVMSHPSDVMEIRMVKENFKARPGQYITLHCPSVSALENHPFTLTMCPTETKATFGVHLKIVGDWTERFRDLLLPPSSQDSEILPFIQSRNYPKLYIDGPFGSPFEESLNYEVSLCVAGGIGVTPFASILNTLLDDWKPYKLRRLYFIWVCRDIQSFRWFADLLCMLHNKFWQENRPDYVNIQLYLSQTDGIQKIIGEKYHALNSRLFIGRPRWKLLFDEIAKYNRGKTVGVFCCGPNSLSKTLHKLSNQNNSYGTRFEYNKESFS

[20] = target: NADPH oxidase 5 (Homo sapiens) (UniProt Q96PH1); assay: NOX5-dependent H2O2 signal modulators, primary screen, NOX inhibitor project, cell-based, HEK293-NOX5, Amplex Red fluorescence (AID 1161); conditions: HEK293-NOX5, ionomycin, 45 min, higher = more signal
Chain of NADPH oxidase 5 (Homo sapiens) (Q96PH1 whole entry, looked up): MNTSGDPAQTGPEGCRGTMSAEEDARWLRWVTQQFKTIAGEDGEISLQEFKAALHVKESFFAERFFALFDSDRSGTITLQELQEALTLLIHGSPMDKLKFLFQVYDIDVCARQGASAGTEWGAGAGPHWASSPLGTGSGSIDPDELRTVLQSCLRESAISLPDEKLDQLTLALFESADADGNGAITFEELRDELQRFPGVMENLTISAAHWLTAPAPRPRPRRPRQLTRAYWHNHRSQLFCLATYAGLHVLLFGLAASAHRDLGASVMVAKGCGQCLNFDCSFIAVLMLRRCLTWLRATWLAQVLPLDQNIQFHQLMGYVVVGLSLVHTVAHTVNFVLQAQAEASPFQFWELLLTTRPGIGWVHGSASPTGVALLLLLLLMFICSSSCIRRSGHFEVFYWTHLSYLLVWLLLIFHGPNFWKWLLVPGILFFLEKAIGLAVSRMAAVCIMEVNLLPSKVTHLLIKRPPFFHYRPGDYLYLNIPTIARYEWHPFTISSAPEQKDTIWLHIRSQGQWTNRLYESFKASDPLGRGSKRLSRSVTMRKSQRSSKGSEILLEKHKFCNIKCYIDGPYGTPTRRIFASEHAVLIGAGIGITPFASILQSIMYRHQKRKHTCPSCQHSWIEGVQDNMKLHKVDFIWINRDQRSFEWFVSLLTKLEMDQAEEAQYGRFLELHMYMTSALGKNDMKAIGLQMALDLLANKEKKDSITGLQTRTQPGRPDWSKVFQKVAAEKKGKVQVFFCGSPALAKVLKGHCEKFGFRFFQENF

Structure (SMILES) | composite z-score [1] | z-score [2] | z-score [3] | z-score [4] | z-score [5] | composite z-score [6] | composite z-score [7] | composite z-score (Torsin-1A (Homo sapiens) [8]) | composite z-score (Torsin-1A (Homo sapiens) [9]) | composite z-score [10] | z-score [11] | composite z-score [12] | z-score [13] | z-score [14] | z-score [15] | z-score [16] | z-score [17] | z-score [18] | z-score [19] | z-score [20]
CC1CC/C=C\[C@H]2OC34C=CCN(C(C)(C)C)C(=O)[C@H]3N(C(CO)C(C)C)C(=O)[C@@H]4C2C(=O)O1 (stereo not given in full) | 0.0295 | 0.0336 (inactive) | 1.4 (inactive) | -0.354 (inactive) | 0.46 (inactive) | -0.324 | -0.128 | 0.0733 | 0.931 | 0.774 | -0.281 (inactive) | -0.142 | 0.462 (inactive) | 0.451 (inactive) | 0.44 (inactive) | 0.404 (inactive) | -0.248 | 1.31 (inactive) | -0.568 (inactive) | 2.34
[N-]=[N+]=Nc1ccccc1C[C@]1(C(=O)O)N=C(c2ccc(OCCCO)cc2)O[C@H]1c1ccccc1 | 0.0269 | -0.218 (inactive) | -0.54 (inactive) | 2.53 (inactive) | -0.522 (inactive) | 0.261 | 0.189 | 1.05 | 1.45 | -0.536 | 0.174 (inactive) | -0.007 | 18.4 (active) | 2.83 (inactive) | 1.35 (inactive) | 0.589 (inactive) | -0.138 | 0.22 (inactive) | 0.818 (inactive) | 0.857
CC1(C)C(=O)C(c2ccccc2)=C2CN3C(=O)N(CCc4ccccc4)C(=O)C3(Cc3ccc(F)cc3)C=C21 (stereo not given) | 0.198 | -1.86 (inactive) | -0.425 (inactive) | 0.587 (inactive) | -0.0536 (inactive) | 0.326 | 0.349 | -0.448 | 0.0142 | -1.41 | -2.48 (inactive) | 0.595 | 2.94 (inactive) | 0.371 (inactive) | 1.8 (inactive) | 0.765 (inactive) | -0.16 | -0.952 (inactive) | -4.15 (inactive) | -3.9
COc1cc(NN2C(C(O)C3CCCCC3)C=CC3C(=O)N(c4ccccc4)C(=O)C32)cc(OC)c1OC (stereo not given) | 0.316 | -2.88 (inactive) | -0.408 (inactive) | 0.436 (inactive) | -0.0678 (inactive) | 0.775 | 0.121 | -0.224 | 0.335 | -0.686 | -1.02 (inactive) | -0.441 | 1.73 (inactive) | -0.35 (inactive) | 1.36 (inactive) | -1.16 (inactive) | 1.37 | -3.07 (inactive) | -5.15 (inactive) | -5.24
